DT40 TDP1 no CPT: qHTS for Inhibitors of human tyrosyl-DNA phosphodiesterase 1 (TDP1): qHTS in cells in absence of CPT; DT40 Tdp1-/- hTDP1 cells, no CPT, ATP luminescence, 48 h; Potency, µM (series often up to 46.2 µM), for the others: top-dose activity change, negative = growth inhibition, hits mostly inhibitors; 420,000 compounds, 15% hits; also: potency is read from the fitted curve at half-maximal effect; % is scaled to controls: 0 for no effect and ±100 for the full control effect; nearly all actives have a fitted effect of over 55% in size
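Stably hTDP1-transfected Tdp1-null chicken DT40 cells were treated with library compounds minus camptothecin and grown for at least 48 hr at 37 °C, after which cellular ATP was quantified by luminescence.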
IL-1B inflam inh: qHTS for Inhibitors of Inflammasome Signaling: IL-1-beta AlphaLISA Primary Screen; THP-1 LPS/ATP IL-1B secretion, AlphaLISA, 16 h; stronger effect = lower value; activity change, % at 57.5 µM; 360,000 compounds, 4.7% hits; AID 743279, 2014; in the data active = activity change below about -50%; inconclusive = mostly about -30% to -49%; also: % is scaled to controls: 0 for no effect and ±100 for the full control effect
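THP-1 cells pretreated 1 hr with compounds (up to 57.5 uM final), then stimulated with LPS (250 ng/mL final) plus ATP (1.25 mM final); secreted IL-1B measured by AlphaLISA after 16 hr, decreased signal indicating inhibition.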
TGFb SMAD3 inh: qHTS for Inhibitors of TGF-b; HepG2 CAGA-GFP TGF-b/SMAD3 reporter, GFP fluorescence, 18 h; TGF-beta stimulated, 500 pg/mL final; Potency, µM (series often up to 46.1 µM), for the others: at the top dose activity, negative = inhibition, most hits filed as inhibitors; 410,000 compounds, 1.2% hits; also: potency is read from the fitted curve at half-maximal effect; % is scaled to controls: 0 for no effect and ±100 for the full control effect; nearly all actives have a fitted effect of over 65% in size
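Inhibition was scored as loss of TGF-beta-induced (500 pg/mL final, 18 hours, 37 degrees C) GFP in HEPG2 cells carrying a CAGA-GFP reporter, in DMEM with 1% FBS. Well GFP was summed per cell; Activity was normalised to unstimulated and stimulated DMSO wells, then concentration-response fitting.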
DT40 TDP1 CPT: qHTS for Inhibitors of human tyrosyl-DNA phosphodiesterase 1 (TDP1): qHTS in cells in presence of CPT; chicken DT40 Tdp1-/-;hTDP1 cells + 20 nM CPT, ATP luminescence, 48 h; Potency, µM (highest dose often 46.2 µM), inactives show at the top dose activity change, negative = growth inhibition, actives largely listed as inhibitors; 420,000 compounds, 12% hits; AID 686979, 2013; also: potency is read from the fitted curve at half-maximal effect; % is scaled to controls: 0 for no effect and ±100 for the full control effect; nearly all actives have a fitted effect of over 55% in size
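Cell growth measured by CellTiter-Glo luminescence after a minimum 48 h, 37 C compound exposure with 20 nM CPT in Tdp1-knockout DT40 cells stably expressing hTDP1, seeded 400/well; qHTS titration format.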
TDP1 block: qHTS Assay for Inhibitors of Tyrosyl-DNA Phosphodiesterase (TDP1); Tyrosyl-DNA phosphodiesterase 1 (Homo sapiens), Q9NUW8; recombinant TDP1, AlphaScreen DNA substrate cleavage; Potency, µM (top dose mostly 130 µM), for the others: at the highest dose activity change, negative = inhibition, usual class: inhibitors; 350,000 compounds, 0.28% hits; AID 485290, 2010; also: potency is read from the fitted curve at half-maximal effect; % is scaled to controls: 0 for no effect and ±100 for the full control effect; nearly all actives have a fitted effect of over 40% in size
Target sequence (Q9NUW8 whole entry, looked up): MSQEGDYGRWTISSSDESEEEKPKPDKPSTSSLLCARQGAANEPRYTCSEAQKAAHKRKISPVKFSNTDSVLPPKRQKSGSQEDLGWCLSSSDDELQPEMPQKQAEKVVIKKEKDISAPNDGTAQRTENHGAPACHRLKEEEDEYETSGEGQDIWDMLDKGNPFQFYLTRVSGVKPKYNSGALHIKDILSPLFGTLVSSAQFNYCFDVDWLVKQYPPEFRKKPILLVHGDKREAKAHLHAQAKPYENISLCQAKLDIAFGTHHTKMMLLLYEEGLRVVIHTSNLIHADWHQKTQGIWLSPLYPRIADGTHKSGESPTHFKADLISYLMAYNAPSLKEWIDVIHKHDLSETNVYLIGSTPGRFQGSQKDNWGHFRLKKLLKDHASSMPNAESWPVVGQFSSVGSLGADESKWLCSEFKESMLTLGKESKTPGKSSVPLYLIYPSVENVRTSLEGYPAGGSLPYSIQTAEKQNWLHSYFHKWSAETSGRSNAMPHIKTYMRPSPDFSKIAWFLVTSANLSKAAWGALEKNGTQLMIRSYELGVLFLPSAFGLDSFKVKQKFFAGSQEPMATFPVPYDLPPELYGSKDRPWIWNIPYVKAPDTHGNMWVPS
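Signal: AlphaScreen proximity between streptavidin donor and anti-FITC acceptor beads on intact substrate. Reaction: Tdp1 1 nM, substrate 15 nM final, 5 min RT after 15 min compound preincubation.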
HepG2 viability: qHTS for Inhibitors of TGF-b: Cytotox Counterscreen; HepG2 CAGA-GFP viability, ATP luminescence, 18 h; Potency, µM (top dose mostly 46.1 µM), inactives show at the highest dose activity change, negative = cytotoxicity, actives largely listed as cytotoxic; 410,000 compounds, 0.76% hits; AID 588856, 2011; also: potency is read from the fitted curve at half-maximal effect
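HepG2 CAGA-GFP cells (1000/well, DMEM with 1% FBS) received compound, then TGF-beta at 500 pg/mL final, and were incubated 18 hours at 37 degrees C. Viability was read by CellTiter-Glo luminescence. Media-only wells were set as complete cell-killing and DMSO as no toxicity.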
Starred values were filed as active, the others as inactive; ? = inconclusive; · = no result given; [ ] = dose if it differs, or a comment. This is a sample that favours compounds with a hit; in the whole collection about 19% have one here. Unless noted, calls follow the shape of the dose curve; as a rule, active = well fitted curve in the direction sought with a large enough effect; inconclusive = small, poorly fitted or top-dose-only effect, or another doubt; inactive = no such curve, though single readings can be large; an effect the other way counts as inactive or inconclusive.

SMILES	DT40 TDP1 no CPT	IL-1B inflam inh	TGFb SMAD3 inh	DT40 TDP1 CPT	TDP1 block	HepG2 viability
COc1ccc(Cn2c(=O)c3ccccc3n3c(-c4cccc(OC)c4OC)nnc23)cc1	16µM*	·	2%	?	6%	-17%
Cc1ccc(C(=O)CCC(=O)N2CCN(C/C=C/c3ccccc3)CC2)cc1	21µM*	4	-14%	?	·	-23%
COCCNC(=O)c1cccc(OC2CCN(Cc3ccc(C(C)C)cc3)CC2)c1	?	-69*	-21%	?	·	-44%
O=C(/C=C/c1ccccc1)NC(NC(=S)Nc1ccc(C(=O)O)cc1)C(Cl)(Cl)Cl (configuration not stated)	-7%	14	-16%	-5%	0%	-1%
COc1ccccc1/C=C/c1nc(C#N)c(N2CCCCC2)o1	16µM*	·	·	-72%	7%	-33%
Cc1ccc(SCC(=O)OCC(=O)NC(C)c2ccc(Br)cc2)cc1 (configuration not stated)	-6%	12	?	-15%	1%	-53%
CC(C)Oc1ccc(C(=O)Nc2c(C(=O)Nc3cccc(F)c3)oc3ccccc23)cc1	?	·	-30%	?	4%	4%
CN(C)c1nc(NC2CCC(NC(=O)c3ccc(F)c(F)c3)CC2)nc2ccccc12 (configuration not stated)	·	·	·	·	13%	·
COc1cc(NC(=O)c2cccc(Cl)c2)c(OC)cc1NC(=O)CN1CCCCC1	?	-79*	2%	?	3%	2%
Nc1nc2c(s1)CCc1ccccc1-2	4%	-6	-10%	-15%	·	-9%
Cn1c(=O)c2c(-c3ccccc3Br)n(C(C)(C)C)cc2n(C)c1=O	12µM*	·	-21%	16µM*	7%	-19%
Cc1ccc(NC(=O)c2nc(S(C)(=O)=O)ncc2N(Cc2ccco2)Cc2cccs2)cc1C	?	·	-3%	?	4%	-3%
O=S(=O)(c1ccccc1)N1CCNCC1	2%	6	0%	25%	·	12%
O=C(NC1CCN(Cc2ccccc2)CC1)c1cccc(S(=O)(=O)Nc2cc(C(F)(F)F)ccc2Cl)c1	?	-6	-25%	?	5%	-34%
CCOC(=O)C1=C(C)Nc2ccccc2N=C1N	11%	4	1%	-2%	-5%	6%
CCc1nc(Sc2nc(C)cc(C)n2)c2oc3ccccc3c2n1	21µM*	-9	?	?	0%	-4%
CCc1ccc(/C=N/NC(=O)c2nnn(-c3nonc3N)c2C(C)C)cc1	18µM*	27	-4%	?	1%	-17%
CCCN(CCC)CCCNC(=O)c1cc2c(=O)n(C)c3ccccc3c2n1C	26µM*	-65*	14%	?	1%	-33%
Cc1cccc(N2CCN(C(=O)c3ccc(Cl)c(S(=O)(=O)N4CCc5ccccc5C4)c3)CC2)c1C	15µM*	-10	-21%	?	2%	-1%
O=C1NC[C@H](CCCCN2C[C@H](Cc3ccccc3)N(CC3CCCCC3)C(=O)C2=O)N(CCc2ccc(O)cc2)C1=O	-5%	0	·	3%	·	·
Cc1oc(-c2ccc(C(=O)NCc3ccccc3)cc2)nc1CN1CCc2ccccc21	21µM*	·	?	?	4%	-20%
Cn1c(=O)c2c(nc(CN3CCCCC3)n2CCCc2ccccc2)n(C)c1=O	?	12	-1%	?	·	-13%
